The results in this text go back to the supplement of paper PMC6555819.

The assay deals with VDR:RXRa (NR concentration 270 nM, RXRa partner concentration 90 nM). In words: PBM binding z-score (relative to random genomic background probes); higher = stronger binding; sequences stand for … in GC…GCGATTGACAGCGTAGAATGAAGG
The procedure: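 Protein-binding microarray (Agilent 4x180K custom design, double-stranded 60-nt probes: 5' GC cap, 34-nt variable region, 24-nt constant primer region; full probe sequence given). Purified or IVT nuclear receptor:RXRα heterodimers (3:1 NR:RXRα, mostly 270:90 nM) or homodimers were incubated for 1 h in PBS with 2% milk and no ligand, then detected with Alexa488 antibodies. Fluorescence from o1-orientation probes (~5 replicates averaged) was converted to z-scores against 500 random hg19 background probes. Variable regions are seed direct-repeat (DR0–DR5) sites, all their single-nucleotide variants and half-site ablations.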
As to TCTCGGAGGACACCAAAGGTCAGAGCTCGACATC, the PBM binding z-score was 3.38.

In the case of CGTCAAACTTCAACTAAGGTAACGTAAAGCACGC, the PBM binding z-score came out at 0.382.

Turning to GCTAGTTGGTCAGTAAAATGTCACACACCGGTCG, the PBM binding z-score is -0.0389.

In turn, CGAACTAGGTCATCCAGGTCAGTGAATACATTGA displayed a PBM binding z-score of 6.41.

The sequence CGAACAAGGTCATCCAGGACAGTGAATACATTGA had a PBM binding z-score of 6.39.

Turning to GCTGCTAGGTCAACTGATGGTCATCTAAAGCTCG, the PBM binding z-score was 2.28.

Sequence CCTACTGGGCCTAAGGTCATTGATTCCAATGCTC showed a PBM binding z-score of 3.34.

As to CCTACTGGGCCATTCAGAGGTCAATGATCATATG, the PBM binding z-score is 3.4.

The sequence AGTCAAAGTTCAGGACGACGTAACGTAAAGCACG registered a PBM binding z-score of 2.18.

Turning to TTGCCAAGGTGAAAGGTCGTTGATGCACGCCTTG, the PBM binding z-score was 3.23.

Consider ATCGAAAGGTCCACGAGGTGAGTATACACCGTTT, for which the PBM binding z-score amounted to 1.22.

In the case of AGAATGAGGTTACTAAAGATCAGGGAAACGCTTG, the PBM binding z-score was 0.79.

With AGTCAAAGTTGAGGACGAGGTAACGTAAAGCACG, the PBM binding z-score was found to be 0.263.

CTCGAAAGGTCATGCTCAGGTGAGTATACCAAAC showed a PBM binding z-score of 5.69.

Sequence CAAACTAGGTCAAGGTCTAAGTCGGTTTGTGCCA came in with a PBM binding z-score of 1.95.

As for ATCGAAAGGTCAAAGGTGAGTATACCCACCCGAA, the PBM binding z-score was 6.2.

As to CGTCCAAGGACAATGCTAGGTCAGTGAAAGCATT, the PBM binding z-score was 0.294.

For AGAATGAGGTCATACGTAGATCAGGGAAGAAAGT, the PBM binding z-score came to 5.41.

Regarding CGTACAAGGTCAAAGGTCAGTGAAGAGATGACGG, the PBM binding z-score was 6.84.

The sequence TATAAAGGGTCAAAGGCCAGAGTACGAATGTCGA registered a PBM binding z-score of 4.86.

Turning to CACACTAGGTCACAGAGGTCAAAGTCCGTGCGTA, the PBM binding z-score was determined as 8.14.

For the sequence TCTGCTAGGTCAACGTTGGTCAGCTAATCTGCTA, the PBM binding z-score worked out at 1.46.

Consider CCTTACGGGTCACTGACAGGTTATAGCGTTTGGA, for which the PBM binding z-score came out at 3.63.

On to TAGCCTAGGTCATTCAGGGGCAAGTATAGAAAGC, for which the PBM binding z-score was 5.23.

CCTAGTTGGTCAAGGTCACACCCGCTATAGGTAC had a PBM binding z-score of 3.99.

In turn, ATATGTAGGTTACCTGGGGTCATTCAGACTAGGC came in with a PBM binding z-score of 6.78.

CTATGTGGGTTAAGGGGGTCATTCAGTTTGAAAG had a PBM binding z-score of 7.5.

Regarding TAGCCTAGGTCATGGGCCAGTGTACCACGCGAAC, the PBM binding z-score is 2.18.

With AGAATGAGGTTAAACGTAGATCAGGGAAGAAAGT, the PBM binding z-score is 2.03.

As for CCGAGAAGGTTACGAGGGGGCATTCAGTGCGAAT, the PBM binding z-score came to 6.24.

For GGAACGAGGGCAAAGTTCATAGCATCTGTCGACG, the PBM binding z-score is 5.05.

Take ACTCGGTGGACAAAGGTCAGAGCTACGCCAGTGA: the PBM binding z-score was found to be 2.91.

On to AATACAGGGTCATCGTACGCCAGAGTACGCACAG, for which the PBM binding z-score was 5.2.

For ACTAGTTGGTCAGCTGAGGTCACACCCAATTCGG, the PBM binding z-score amounted to 4.19.

On to ATCGAAAGGTCGAAGGTGCGTATACCCACCCGAA, for which the PBM binding z-score worked out at 2.58.

Sequence AATACAGGGTAACTAGGCCAGAGTAGGTACGAAT registered a PBM binding z-score of 0.199.

For CGTCAAAGGTCAGCAGGTCAGTGAAAGCGACGTG, the PBM binding z-score came to 5.16.

Regarding TCTTGTAGATCGATAGAGGTTAAGAAAGTGCGCT, the PBM binding z-score turned out to be 1.45.

The sequence AGAATGAGGTTACCAAAGTTCAGGGAAACGCTTG gave a PBM binding z-score of 5.53.

CGTCAAAGTTCAACTAAGGTTACGTAAAGCACGC: the PBM binding z-score came out at 6.11.
